# Bioassay records deposited in PubChem by National Center for Advancing Translational Sciences (NCATS).
# Sfp inh: qHTS Assay for Inhibitors of Bacillus subtilis Sfp phosphopantetheinyl transferase (PPTase); 4'-phosphopantetheinyl transferase ffp (Bacillus subtilis), Q9F4F7; Biochemical Sfp PPTase activity, qHTS; Potency, µM, inactives show largest response in the series, negative = inhibition, hits mostly inhibitors; 310,000 tested, 3.5% active; AID 1490, 2009;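 note: the enzyme is Sfp with the accession as filed and its product quenches rhodamine fluorescence; potency is the fitted concentration of half-maximal effect; 0% = enzyme reaction without inhibitor and -100% = no enzyme wells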
#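 Fluorescence-quenching assay with 15 nM Sfp, 5 uM rhodamine-CoA and 12.5 uM BHQ-2-labelled ybbR peptide in pH 7.6 Hepes/MgCl2 buffer. Enzyme was pre-incubated with compound for 15 min at room temperature. Rate was taken from the 30-min fluorescence change (525/598 nm).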
# Lamin A splicing: qHTS Assay for Modulators of Lamin A Splicing | HeLa LMNA splicing GFP/RFP minigene ratio, 48 h | Potency, µM (highest dose often 46.1 µM), without a hit: at the top dose ratio change, negative = inhibition, usual class: inhibitors | 200,000 tested, 0.01% active | AID 1487, 2009; active = well fitted inhibition curve with a large enough effect in the signal ratio, with a control signal flat, not every such curve was filed as active; inconclusive = small, poorly fitted or top-dose-only effect, or effect the other way, or a change in a side signal; the % refers to the signal ratio; note: potency is the fitted concentration of half-maximal effect; % is set by controls: 0 for no effect and ±100 for the full control effect
#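 S3 HeLa stable clones carrying a lamin A-EGFP splicing minigene plus DsRed2 were seeded at 600 cells/well in Opti-MEM with 2% FBS, pin-dosed and incubated 48 h at 37°C. Acumen cytometry (488 nm) gave the GFP/RFP total-intensity ratio.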
# miR-21 act: qHTS Assay for Modulators of miRNAs and/orActivators of miR-21. HeLa miR-21 FLuc reporter, luciferase, 48 h. Potency, µM (top dose mostly 38.3 µM), for the others: top-dose activity change, positive = activation, hits mostly activators. 340,000 tested, under 10 active. AID 2288, 2010;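 note: % of control where 0% means no effect; miR-21 action dims this reporter so a rising signal means less miR-21 action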
#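 Compounds were titrated across several concentrations (up to approximately 40 uM) and incubated 48 hours with HeLa miR-21-FLuc reporter cells (miR-21 target sequence downstream of FLuc, endogenous miR-21). Readout was firefly luciferase luminescence after lytic detection reagent.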
# ALDH1A1 block: qHTS Assay for Inhibitors of Aldehyde Dehydrogenase 1 (ALDH1A1). Purified ALDH1A1, NADH fluorescence, propionaldehyde substrate. Potency, µM (series often up to 75.3 µM), without a hit: at the top dose activity, negative = inhibition, usual class: inhibitors. 220,000 tested, 7.3% active; active = well fitted inhibition curve with a large enough effect, not every such curve was filed as active; inconclusive = small, poorly fitted or top-dose-only effect, or another doubt; inactive = no such curve, though single readings can be large or run the other way;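 note: potency is the fitted concentration of half-maximal effect; plate controls were no enzyme wells and a reference inhibitor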
# G9a inh: qHTS Assay for Inhibitors of Histone Lysine Methyltransferase G9a; Histone-lysine N-methyltransferase EHMT2 (Homo sapiens), Q96KQ7; G9a H3K9 monomethylation, AlphaScreen, 2 h; Potency, µM (titrated, usually from 102 µM), inactives show at the top dose activity, negative = inhibition, most hits filed as inhibitors; 350,000 tested, 8.8% active; AID 504332, 2011; note: potency is the fitted concentration of half-maximal effect; % is set by controls: 0 for no effect and ±100 for the full control effect; nearly all actives have a fitted effect of over 75% in size
# Target sequence (Q96KQ7 913-1193 limits assumed): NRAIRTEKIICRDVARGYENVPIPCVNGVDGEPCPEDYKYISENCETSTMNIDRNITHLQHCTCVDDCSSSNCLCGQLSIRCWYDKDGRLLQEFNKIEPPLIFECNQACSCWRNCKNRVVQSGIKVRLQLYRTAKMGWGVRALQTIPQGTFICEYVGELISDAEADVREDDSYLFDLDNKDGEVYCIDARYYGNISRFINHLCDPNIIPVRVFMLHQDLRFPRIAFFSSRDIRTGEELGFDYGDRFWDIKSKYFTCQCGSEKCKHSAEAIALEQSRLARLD
#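 Signal arises when biotinylated H3K9 peptide, once monomethylated, bridges streptavidin donor and antibody-captured acceptor beads. Enzyme at 20 nM was preincubated 15 min with test compounds; peptide 500 nM and SAM 20 uM then reacted for 2 h.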
# KDM4E inh: qHTS Assay for Inhibitors of Human Jumonji Domain Containing 2E (JMJD2E); Lysine-specific demethylase 4E (Homo sapiens), B2RXH2; JMJD2E catalytic domain, FDH-coupled NADH fluorescence (FDH is formaldehyde dehydrogenase); Potency, µM (doses to about 57.1 µM), for the others: at the top dose activity change, negative = inhibition, most hits filed as inhibitors; 230,000 tested, 1.6% active; active = well fitted inhibition curve with a large enough effect, not every such curve was filed as active; inconclusive = small, poorly fitted or top-dose-only effect, or another doubt; inactive = no such curve, though single readings can be large or run the other way;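 note: potency is the fitted concentration of half-maximal effect; 0% = wells with enzyme and -100% = buffer wells without enzyme; nearly all actives have a fitted effect of over 50% in size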
# Target sequence (B2RXH2 1-337 limits assumed): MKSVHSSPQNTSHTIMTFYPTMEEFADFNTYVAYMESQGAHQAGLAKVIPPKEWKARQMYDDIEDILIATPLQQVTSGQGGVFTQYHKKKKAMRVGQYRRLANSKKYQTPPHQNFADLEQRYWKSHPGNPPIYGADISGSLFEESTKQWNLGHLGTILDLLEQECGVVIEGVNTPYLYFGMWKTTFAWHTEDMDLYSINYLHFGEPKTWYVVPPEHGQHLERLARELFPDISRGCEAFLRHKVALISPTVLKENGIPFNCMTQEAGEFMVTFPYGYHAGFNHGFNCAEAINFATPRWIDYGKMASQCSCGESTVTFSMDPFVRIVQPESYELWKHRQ
# An asterisk follows results filed as active; u = inconclusive; x = no result shown; [ ] = remark or other dose. Rows were chosen to be rich in hits. Some 13% of all compounds tested hit in one or more screens of this group. Unless noted, calls come from the whole dose curve; as a rule, active = well fitted curve in the direction sought with a large enough effect; inconclusive = small, poorly fitted or top-dose-only effect, or another doubt; inactive = no such curve, though single readings can be large; an effect the other way counts as inactive or inconclusive.
SMILES,Sfp inh,Lamin A splicing,miR-21 act,ALDH1A1 block,G9a inh,KDM4E inh
CC1CN(c2nc(N(C)c3ccccc3)nc(N)c2[N+](=O)[O-])CC(C)O1 (stereo not given),4.1%,x,-0.4%,x,-36.8%,x
COc1ccc(CNC(=O)C2=CCN(S(=O)(=O)c3ccc(C)cc3)CC2)cc1,u,x,6.4%,x,44.7µM*,-11.6%
COc1ccc(S(=O)(=O)Nc2ccc(O)c3ccccc23)cc1,-3.8%,u,17.1%,u,u,1.6%
COc1cccc(OC)c1C(=O)N1CCN(Cc2ccc3c(c2)OCO3)CC1,-17.9%,-1.6%,-5.0%,-5.2%,14.1µM*,-22.4%
COc1cccc(NC(=O)c2ccc(-c3ccc([N+](=O)[O-])cc3)o2)c1,20µM*,u,-21.6%,u,u,-9.3%
Cc1cccc(NC(=O)CSc2ccc(-c3ccccn3)nn2)c1C,-4.5%,-14.8%[46 µM],1.5%,2.0%,7.1%,u
O=C(CSc1ncnc2sc3c(c12)CCCC3)c1ccco1,u,u,-42.0%,22.4µM*,34.3%[59 µM],u
Cc1[nH]c(-c2ccc(F)cc2)cc1C(=O)N1CCN(c2ccccc2)CC1,5.4%,x,18.6%,x,50.1µM*,x
CSc1ccccc1-n1nnnc1SCC(=O)Nc1ccccc1C,7.0%,-6.3%,-2.2%,12.6µM*,-7.1%[12.7 µM],0.5%
O=C(Cn1ncc2c1-c1ccccc1OC2)N1CCN(c2ccccc2)CC1,x,x,3.2%,x,4.9%[59 µM],x
Cc1nc(SCC(=O)Nc2ccnc3ccccc23)n[nH]1,18.2%,-3.9%,11.8%,17.8µM*,7.4%,-4.5%
CCC(=O)N1CCc2cc(CNS(=O)(=O)c3ccccc3F)ccc21,x,-6.4%[46 µM],-60.4%,x,1.7%[59 µM],x
COc1ccc(-n2c(C)cc(C(=O)COc3ccc(C)nc3[N+](=O)[O-])c2C)cc1,-12.5%,u,-6.2%,u,u,1.9%
Cc1cc(Br)ccc1SCC(=O)OCC(=O)N1CCN(C(=O)c2ccco2)CC1,u,6.2%,0.6%,u,44.7µM*,6.4%
O=C(COc1ccc2ccccc2c1)Nc1cccc(C(=O)Nc2ccccc2C(=O)O)c1,6.8%,u,-6.8%,14.1µM*,12.0%[59 µM],0.7%
Cc1ccc(NC(=O)COC(=O)C(NS(=O)(=O)c2ccc(Cl)cc2)C(C)O)c(Br)c1 (stereo not given),1.3%,15.3%,1.1%,3.55µM*,4.0%[59 µM],6.5%
N#Cc1cc2c(nc1SCc1cccnc1)CCCCC2,79.4µM*,u,-56.1%,u,3.3%[59 µM],5.9%
COc1cc(OC)c2c(C)c(CC(=O)NCc3ccccc3OC)c(=O)oc2c1,x,x,-3.8%,x,6.3%[59 µM],x
CC(C)CN(C(=O)CN(C)C(=O)c1ccco1)c1c(N)n(CC(C)C)c(=O)[nH]c1=O,x,x,x,x,50.1µM*,x
CC(Sc1nnnn1-c1ccccc1)C(=O)Nc1ccc(Cl)cn1 (stereo not given),-1.4%,2.5%,-4.4%,5.01µM*,-31.8%[12.7 µM],-0.2%
Cc1cccc(N2CCN(C(=O)c3ccc(NS(=O)(=O)c4c(C)noc4C)cc3)CC2)c1C,9.4%,-26.6%,-7.6%,14.1µM*,-34.1%[59 µM],6.1%
COc1ccc(C2C=C(c3ccc(Cl)cc3)Nc3nc(NC(C)=O)nn32)cc1 (stereo not given),u,1.1%,-1.9%,u,u,u
N=c1n(CC(=O)c2ccc([N+](=O)[O-])cc2)c2ccccc2n1Cc1ccc(Cl)cc1,u,-3.9%,-5.9%,-1.8%,u,-6.1%
Cc1[nH]n(C(N)=S)c(=O)c1N=Nc1ccc(S(=O)(=O)N2CCCC2)cc1,u,3.0%,-24.6%,31.6µM*,u,-7.4%
Brc1ccc(-c2csc(NNC3=NCCCCC3)n2)cc1,50.1µM*,-3.7%,-18.7%,11.2µM*,12.6µM*,6.0%
SMILES,Sfp inh,Lamin A splicing,miR-21 act,ALDH1A1 block,G9a inh,KDM4E inh
O=C(CN1C(=O)NC2(CCc3ccccc32)C1=O)NCC(=O)Nc1ccc(F)cc1 (stereo not given),x,x,x,x,18.1%[59 µM],x
O=c1c(-c2cccc(Cl)c2)nc2cncnc2n1Cc1ccccc1Cl,u,x,x,2.1%,7.6%[12.7 µM],x
COCC(=O)N1CCC2(CCCN(c3ccc(-c4ccccc4)cc3)C2)CC1,-20.2%,x,x,u,1.1%[12.7 µM],x
CCOC(=O)c1cc(C#N)c(SCC(=O)O)[nH]c1=O,50.1µM*,6.7%[46 µM],-1.7%,u,u,u
Cc1ccc(S(=O)(=O)NCCC(=O)N2CCN(C/C=C/c3ccccc3)CC2)cc1,x,x,x,x,9.6%[12.7 µM],x
CC(=O)N1CCC(=NNS(=O)(=O)c2cccc([N+](=O)[O-])c2)CC1,-27.2%,11.5%,-2.4%,11.2µM*,10µM*,2.9%
CSc1nsc(SC)c1C(=O)O,20.7%,13.3%[9.22 µM],-0.1%,-85.6%,44.7µM*,-24.7%
O=C(c1csnn1)N1CCC[C@@]2(CCN(c3ccccc3)C2)C1,6.9%,x,x,u,-20.1%[12.7 µM],x
COc1ccc(C(=O)/C=C/c2ccc(N3CCCCC3)c([N+](=O)[O-])c2)c(OC)c1,-11.0%,u,-11.2%,20µM*,8.91µM*,-4.3%
CC(C)c1ccc(C(N)=S)cc1,1.1%,-12.6%[46 µM],-12.6%,-13.7%,50.1µM*,3.7%
Cc1nc2cnc(N(C)C)nc2n(CCc2ccccc2)c1=O,3.0%,u,x,u,-1.6%[0.501 µM],x
COc1cccc(N2CCN(C(=O)c3cc(-c4ccc(F)cc4)[nH]c3C)CC2)c1,-7.7%,x,13.9%,x,u,x
C=CCn1c(-c2ccccc2OC)n[nH]c1=S,7.3%,-5.2%,5.0%,5.7%,2µM*,-3.3%
Cc1ccc(CNC(=O)C2CC(c3cc(C(F)(F)F)cc(C(F)(F)F)c3)=NO2)o1 (stereo not given),56.2µM*,x,u,x,2.7%[12.7 µM],-14.8%
CC1=C(C(=O)Nc2cccc(C(=O)N3CCC(C(N)=O)CC3)c2)SCCO1,11.0%,x,-0.1%,x,-0.1%,x
C=CC1=C2C=C(C3CC3)N(Cc3ccc4c(c3)OCO4)C=C2C(=O)C(C)(OC(=O)c2ccco2)C1=O (stereo not given),3.6%,u,x,-1.3%[13.5 µM],x,-27.6%[11.4 µM]
Cc1ccc(S(=O)(=O)Nc2cc3c(cc2N2CCOCC2)n(C)c(=O)c(=O)n3C)cc1,-2.4%,x,-1.9%,x,u,x
